Consider 18 compounds from PubChem BioAssay.

As usually defined, the inhibition is the change of the read-out against control, counted positive when it falls.

Unmarked numbers belong to inactive results. For part of these data: Entries with a potency or affinity are not part of this list. Calls of active or inactive are those of the source. Unless noted, how the calls were made is not given here.

Assay [1] in a line: antimalarial activity against Dd2 strain (AID 2302;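 active means growth inhibition above 50% at the single 2 µM test dose, taken to imply half-maximal potency below 2 µM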;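 further: 0% = DMSO untreated growth and 100% = chloroquine plus artemisinin killed control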). Particulars: P. falciparum Dd2 in RBCs, LDH growth readout, 72 h; at 2 µM; hits give high values.
Assay [2] is described as follows: human hepatoma cell viability loss – ATP luminescence, cytotoxicity control for P. falciparum antimalarial project, primary screen (AID 2303;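 active means inhibition above 50%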;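 further: 0% = DMSO wells and 100% = digitonin-killed cells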). Particulars: HepG2 viability, 24-48 h, at 10 µM, hits give high values.
Assay [3] addresses L-lactate dehydrogenase (Plasmodium falciparum (isolate CDC / Honduras)) (UniProt Q27743). The experiment in a line: PfLDH activity inhibition – cell lysate, 3D7 strain, counter-screen for P. falciparum growth inhibition project (AID 2304).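 Further: 0% = vehicle and 100% = reference inhibitor.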 Particulars: P. falciparum 3D7 crude extract, LDH APAD/NBT absorbance; at 2 µM; hits give high values. In general terms: A counterscreen serves to expose hits that act by an unwanted route or on another target.

A short description of assay [4]: inhibition of 3D7 malaria parasite growth – strain 3D7 (AID 2306).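 Further: 0% = DMSO wells and 100% = chloroquine plus artemisinin control wells.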 The settings on record: P. falciparum 3D7 erythrocytic growth, LDH absorbance, 72 h; at 2 µM; hits give high values.
Assay [5] addresses Calcium-dependent protein kinase 1 (Plasmodium falciparum (isolate 3D7)) (UniProt P62344). Briefly: PfCDPK1 kinase inhibitors, biochemical, TCAMS library (AID 1159585; cut-off not given, nearly all actives have IC50 up to about 0.98 µM;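 further: inhibitors leave more ATP so luminescence rises with inhibition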). Particulars: recombinant PfCDPK1, Kinase-Glo ATP depletion luminescence. A general note: In Kinase-Glo more light means more ATP remaining.
In assay [6] the target is Plasmodium falciparum protein kinase 6 (PK6, PF3D7_1337100) (UniProt Q8IDW1). The experiment in a line: PfPK6 kinase inhibitors, biochemical, TCAMS library (AID 1159586). The settings on record: recombinant PfPK6, Kinase-Glo ATP depletion luminescence.
Chain of Plasmodium falciparum protein kinase 6 (PK6, PF3D7_1337100) (Q8IDW1 1-305): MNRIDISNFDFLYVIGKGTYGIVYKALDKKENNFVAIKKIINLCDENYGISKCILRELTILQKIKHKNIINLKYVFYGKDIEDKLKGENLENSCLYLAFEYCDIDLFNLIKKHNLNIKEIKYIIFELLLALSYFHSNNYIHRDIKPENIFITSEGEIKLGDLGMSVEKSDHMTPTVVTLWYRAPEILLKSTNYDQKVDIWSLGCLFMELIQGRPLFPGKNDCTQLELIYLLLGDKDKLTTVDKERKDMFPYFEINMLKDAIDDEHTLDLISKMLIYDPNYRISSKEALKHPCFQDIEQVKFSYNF
The target in assay [7] is Protein kinase 7 (PK7), Plasmodium falciparum 3D7 (PF3D7_0213400) (UniProt Q7YTF7). The experiment in a line: inhibition of Plasmodium PK7 catalytic activity – biochemical, TCAMS antimalarial set, Kinase-Glo luminescence (AID 1159587). The settings on record: recombinant PfPK7, Kinase-Glo ATP depletion luminescence.
Chain of Protein kinase 7 (PK7), Plasmodium falciparum 3D7 (PF3D7_0213400) (Q7YTF7 1-343): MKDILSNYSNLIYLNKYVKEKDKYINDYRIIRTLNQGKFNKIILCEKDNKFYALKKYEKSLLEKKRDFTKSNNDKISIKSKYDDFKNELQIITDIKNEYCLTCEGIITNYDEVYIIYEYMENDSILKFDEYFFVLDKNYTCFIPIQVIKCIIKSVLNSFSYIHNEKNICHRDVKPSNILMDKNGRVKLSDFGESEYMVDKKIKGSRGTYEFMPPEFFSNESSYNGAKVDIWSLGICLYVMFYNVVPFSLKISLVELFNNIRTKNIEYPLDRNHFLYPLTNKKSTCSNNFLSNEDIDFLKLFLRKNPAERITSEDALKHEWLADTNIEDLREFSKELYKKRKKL
For assay [8], the target named is Calcium-dependent protein kinase 4 (Plasmodium falciparum (isolate 3D7)) (UniProt Q8IBS5). The experiment in a line: PfCDPK4 kinase inhibitors, biochemical, TCAMS library (AID 1159588; cut-off not given, nearly all actives have IC50 up to about 0.91 µM). The settings on record: recombinant PfCDPK4, Kinase-Glo ATP depletion luminescence.
Chain of Calcium-dependent protein kinase 4 (Plasmodium falciparum (isolate 3D7)) (Q8IBS5 whole entry, looked up): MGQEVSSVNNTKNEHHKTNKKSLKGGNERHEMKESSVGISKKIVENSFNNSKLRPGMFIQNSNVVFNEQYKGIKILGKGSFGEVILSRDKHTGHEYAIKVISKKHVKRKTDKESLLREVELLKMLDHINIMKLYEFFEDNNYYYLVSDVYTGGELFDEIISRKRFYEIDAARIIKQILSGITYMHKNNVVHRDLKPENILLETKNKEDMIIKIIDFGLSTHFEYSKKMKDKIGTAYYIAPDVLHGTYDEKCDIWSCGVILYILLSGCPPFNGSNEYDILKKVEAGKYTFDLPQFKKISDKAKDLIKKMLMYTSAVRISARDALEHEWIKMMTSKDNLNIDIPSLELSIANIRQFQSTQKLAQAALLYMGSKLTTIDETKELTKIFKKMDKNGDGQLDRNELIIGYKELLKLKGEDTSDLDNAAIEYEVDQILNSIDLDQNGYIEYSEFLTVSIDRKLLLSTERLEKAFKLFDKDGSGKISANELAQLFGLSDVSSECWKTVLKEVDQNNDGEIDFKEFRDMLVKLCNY

Chain of Calcium-dependent protein kinase 1 (Plasmodium falciparum (isolate 3D7)) (P62344 whole entry, looked up): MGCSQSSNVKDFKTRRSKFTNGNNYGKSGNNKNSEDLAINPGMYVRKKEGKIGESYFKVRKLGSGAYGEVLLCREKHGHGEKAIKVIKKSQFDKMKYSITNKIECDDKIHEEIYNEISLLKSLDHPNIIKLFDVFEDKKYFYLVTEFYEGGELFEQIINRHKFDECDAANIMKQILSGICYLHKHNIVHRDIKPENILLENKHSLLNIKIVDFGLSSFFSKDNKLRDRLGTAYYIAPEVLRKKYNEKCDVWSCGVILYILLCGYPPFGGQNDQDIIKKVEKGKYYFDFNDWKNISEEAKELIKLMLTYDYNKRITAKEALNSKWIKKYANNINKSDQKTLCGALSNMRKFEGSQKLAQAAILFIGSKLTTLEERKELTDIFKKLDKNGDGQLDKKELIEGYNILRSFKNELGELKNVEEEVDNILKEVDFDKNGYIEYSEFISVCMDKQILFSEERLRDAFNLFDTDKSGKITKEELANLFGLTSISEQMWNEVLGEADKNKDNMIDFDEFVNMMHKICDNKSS
Chain of L-lactate dehydrogenase (Plasmodium falciparum (isolate CDC / Honduras)) (Q27743 whole entry, looked up): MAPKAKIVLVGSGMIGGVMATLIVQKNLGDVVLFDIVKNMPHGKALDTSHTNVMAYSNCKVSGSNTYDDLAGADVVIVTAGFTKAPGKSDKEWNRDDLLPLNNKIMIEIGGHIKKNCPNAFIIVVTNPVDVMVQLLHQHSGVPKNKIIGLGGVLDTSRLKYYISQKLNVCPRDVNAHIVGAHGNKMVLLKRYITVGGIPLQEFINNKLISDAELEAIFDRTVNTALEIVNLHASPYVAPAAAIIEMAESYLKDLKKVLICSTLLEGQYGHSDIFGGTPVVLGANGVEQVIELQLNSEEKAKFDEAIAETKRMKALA

For `C[C@@H]1CN(c2cnn(Cc3ccc(NC(=O)Nc4ccc(F)cc4[N+](=O)[O-])cc3)c(=O)c2Cl)C[C@H](C)N1`, the growth inhibition in assay [1] is 10%; in assay [4] it was 89% (active). For the same compound, the inhibition was 4% in assay [2] and -2% in assay [3]. Besides, the outcome in assay [5], in assay [6], in assay [7] and in assay [8] was inactive.
As to `CCN(CC)C(=NCCCCCCN=C(NC(N)=NCc1ccc(Cl)cc1Cl)N(CC)CC)NC(N)=NCc1ccc(Cl)cc1Cl`, the growth inhibition was 99% (active) in assay [1] and 102% (active) in assay [4]. For the same compound, the inhibition is 16% in assay [2] and -3% in assay [3]. For the same compound, the outcome in assay [5], in assay [6], in assay [7] and in assay [8] was inactive.
On to `O=C1O[C@H](c2ccccc2)[C@H](c2ccccc2)N(C(=O)OCc2ccccc2)[C@H]1Cc1ccccc1C1CCCC1`, for which the values for the growth inhibition in assay [1] and in assay [4] were -3% and 97% (active), respectively. Besides, the inhibition in assay [2] was 56% (active); in assay [3], 1%. The outcome in assay [5], in assay [6], in assay [7] and in assay [8] was inactive.
`COc1ccc2c(NN=Cc3cccc(F)c3)ccnc2c1`: the growth inhibition in assay [1] is 95% (active); in assay [4] it was 101% (active). For the same compound, the inhibition in assay [2] is 49%; in assay [3], -5%. Further, the outcome in assay [5], in assay [6], in assay [7] and in assay [8] was inactive.
For `CC(=O)OCCN1C(=O)c2ccc3c4c(ccc(c24)C1=O)C(=O)N(CCOC(C)=O)C3=O`, the growth inhibition in assay [1] was 1%; in assay [4] it was 94% (active). Also, the inhibition in assay [2] was 2%; in assay [3], 3%. The result in assay [5], in assay [6], in assay [7] and in assay [8] was inactive.
Regarding `COc1ccc(C(=O)CC(=O)c2ccc(OC)cc2OC)c(OC)c1`, the figures for the growth inhibition in assay [1] and in assay [4] were -2% and 98% (active), respectively. Further, the inhibition in assay [2] was 1%; in assay [3], 2%. Besides, the result in assay [5], in assay [6], in assay [7] and in assay [8] was inactive.
`CC(C)(C)c1ccc(NC(=O)N[C@@H]2CCN(c3ccnc4ccccc34)C2)cc1`: the growth inhibition in assay [1] was 96% (active); in assay [4] it was 102% (active). Moreover, the inhibition in assay [2] was 23%; in assay [3], 0%. Moreover, the result in assay [5], in assay [6], in assay [7] and in assay [8] was inactive.
In the case of `CCCCCC(=O)N1CCOC(CCN2CCc3c(c4ccccc4n3C)C2)(c2ccc(Cl)c(Cl)c2)C1` (centres undefined), the growth inhibition in assay [1] was 80% (active); in assay [4] it was 95% (active). The inhibition in assay [2] is 24%; in assay [3] it was 1%. Further, the outcome in assay [5], in assay [6], in assay [7] and in assay [8] was inactive.
For `COC(=O)c1ccc(Nc2nccc(Nc3ccc(Oc4ccccc4)cc3)n2)cc1`, the growth inhibition in assay [1] is 15%; in assay [4], 93% (active). Besides, the inhibition in assay [2] is -10%; in assay [3], 7%. For the same compound, the outcome in assay [5], in assay [6], in assay [7] and in assay [8] was inactive.
Regarding `CCOC(=O)N[C@@H]1CN[C@@H](C#Cc2cc3c(Nc4ccc(OCc5cccc(F)c5)c(Cl)c4)ncnc3s2)C1`, the growth inhibition was 13% in assay [1] and 86% (active) in assay [4]. For the same compound, the inhibition in assay [2] is 8%; in assay [3], -3%. For the same compound, the outcome in assay [5], in assay [6], in assay [7] and in assay [8] was inactive.
As to `c1ccc(CNc2cc(-c3ccccn3)nc(-c3ccccn3)n2)cc1`, the growth inhibition in assay [1] was 89% (active); in assay [4] it was 84% (active). Further, the inhibition in assay [2] is 88% (active); in assay [3], -2%. Besides, the outcome in assay [5], in assay [6], in assay [7] and in assay [8] was inactive.
Turning to `O=C(NCCCCN1CCC(c2ccc([N+](=O)[O-])cc2)CC1)c1ccc(NC(=O)c2ccc(Cl)cc2)cc1`, the results for the growth inhibition in assay [1] and in assay [4] were 55% (active) and 100% (active), respectively. In addition, the inhibition is 15% in assay [2] and 2% in assay [3]. The outcome in assay [5], in assay [6], in assay [7] and in assay [8] was inactive.
As for `CCc1ccc(CN2CCC(CN(c3ccc(N4CCOCC4)c(F)c3)S(=O)(=O)c3ccc(C(C)(C)CC)cc3)CC2)cc1`, the growth inhibition is 94% (active) in assay [1] and 93% (active) in assay [4]. The inhibition in assay [2] was 26%; in assay [3], -5%. The result in assay [5], in assay [6], in assay [7] and in assay [8] was inactive.
`COc1ccc(CNCCCCCCCNCc2ccc(Cl)c(Cl)c2)cc1Cl`: the results for the growth inhibition in assay [1] and in assay [4] were 18% and 90% (active), respectively. For the same compound, the values for the inhibition in assay [2] and in assay [3] were 27% and 4%, respectively. The outcome in assay [5], in assay [6], in assay [7] and in assay [8] was inactive.
On to `Cc1cc(O)c2c3c1C(=O)C=C1C3c3c(c(O)cc(O)c3C(=O)C1(C)C)C2=O` (centres undefined), for which the growth inhibition in assay [1] was 46%; in assay [4], 98% (active). In addition, the inhibition in assay [2] was 45%; in assay [3], -3%. For the same compound, the result in assay [5], in assay [6], in assay [7] and in assay [8] was inactive.
`COc1ccc(Br)cc1C1Nc2ccc3ccccc3c2C2=C1C(=O)CC(c1ccccc1)C2` (centres undefined): the growth inhibition in assay [1] was 96% (active); in assay [4], 101% (active). The inhibition is 25% in assay [2] and 4% in assay [3]. The outcome in assay [5], in assay [6], in assay [7] and in assay [8] was inactive.
For `Cc1ccccc1C1CCN(C2CCC(NC(=O)c3ccc(-c4ccccc4F)o3)CC2)CC1` (centres undefined), the figures for the growth inhibition in assay [1] and in assay [4] were 66% (active) and 99% (active), respectively. Also, the figures for the inhibition in assay [2] and in assay [3] were 42% and 1%, respectively. Moreover, the result in assay [5], in assay [6], in assay [7] and in assay [8] was inactive.
Take `CCc1cn(CCOC)c2ccc(C(=O)N[C@@H](Cc3ccccc3)[C@H](O)CNC(C)(C)CCCC(C)C)cc12`: the growth inhibition in assay [1] and in assay [4] was 98% (active) each time. In addition, the inhibition was 35% in assay [2] and 1% in assay [3]. In addition, the result in assay [5], in assay [6], in assay [7] and in assay [8] was inactive.
